# About 83,000 compounds went through this panel and 20% of them were active in at least one assay; those are over-represented in the sample as a whole.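 Results are percent growth after 48 hours of single-concentration exposure. 100 means growth as in untreated cells, lower positive values show inhibition; negative values down to -100 show cell death.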 Values without a mark were called inactive. The source made the active and inactive calls. The calls were made as follows: active = growth percent below 10; inactive = the rest.
# Key:
# Experiment in all cases: NCI-60 one-dose screen, 48 h (100 = growth as untreated, 0 = no growth, -100 = all killed)
# Details in all cases: 10 µM unless noted
# EKVX NSCLC = tested on: EKVX NSCLC
# SN12C renal = tested on: SN12C renal
# UO-31 renal = tested on: UO-31 renal
# TK-10 renal = tested on: TK-10 renal
# ACHN renal = tested on: ACHN renal
# CAKI-1 renal = tested on: CAKI-1 renal
# A498 renal = tested on: A498 renal
# CCRF-CEM leukemia = tested on: CCRF-CEM leukemia
# MOLT-4 leukemia = tested on: MOLT-4 leukemia
# SR leukemia = tested on: SR leukemia
Compound,growth (EKVX NSCLC),growth (SN12C renal),growth (UO-31 renal),growth (TK-10 renal),growth (ACHN renal),growth (CAKI-1 renal),growth (A498 renal),growth (CCRF-CEM leukemia),growth (MOLT-4 leukemia),growth (SR leukemia)
Cn1nc(C(C)(C)C)cc1NC(=O)Cc1ccc(/C=C2\C(=O)Nc3ccccc32)cc1,49.1%,62%,52.5%,91.2%,37.4%,45.5%,62.9%,35.8%,6.12% (active),34.9%
O=C(/C=C/c1ccc(C(F)(F)F)cc1)c1ccc(Nc2nc(NCCO)nc(N3CCOCC3)n2)cc1,65.4%,71.5%,48%,81.8%,36.5%,53.1%,98%,10.3%,5.76% (active),19%
COc1ccc(/C=C2/SC(=O)N(CC(=O)N3CCN(c4cc5c(cc4F)c(=O)c(C(=O)O)cn5C4CC4)CC3)C2=O)cc1,114%,96.5%,81.8%,117%,102%,92.4%,113%,107%,108%,94.4%
NC1C(N)C(N)C1N (stereo not given),121%,96.8%,77.9%,99.1%,96.8%,101%,116%,85.1%,83.7%,86.8%
COc1cc(/C=C/C(=O)N2c3ccccc3CC2C)c(OC)c2c1OCO2 (stereo not given),87.7%,97.1%,77.9%,96%,95.7%,101%,69.1%,94.6%,84.6%,102%
COc1ccc(-n2c(C(O)c3ccccc3)nn(CN3CCOCC3)c2=S)cc1 (stereo not given),111%,91%,77.5%,119%,88.6%,97%,115%,96.6%,123%,193%
Nc1nc(-c2cnccn2)nn1-c1nc2ccccc2s1,94.6%,101%,99.6%,117%,108%,96.8%,118%,97.4%,94.7%,98.4%
O=C(/C=C/c1ccc(Cl)cc1)c1ccc(Nc2nc(NCCO)nc(Nc3ccc(Cl)cc3)n2)cc1,59.1%,83.1%,57.3%,94.2%,57.2%,67.3%,79.5%,47.2%,46.1%,23.2%
COc1cc([C@@H]2NC(=O)NC(C)=C2C(=O)Nc2nc(-c3ccc(Cl)cc3)cs2)ccc1O,91.1%,97.4%,69%,103%,98.3%,83%,102%,132%,100%,106%
COC(=O)/C(CCC=C(C)C)=C1\[C@@H](OC(C)=O)C[C@@]2(C)[C@H]1C[C@@H](O)[C@H]1[C@@]3(C)CC[C@H](NCCO)[C@@H](C)[C@@H]3CC[C@@]12C,99.6%,105%,78.9%,115%,97.3%,91%,101%,101%,96.7%,98.3%
COc1cccc2c(=O)c3c(sc12)c(NCCCNCCO)nc1ccccc13,53.9%,56.5%,27.4%,58.6%,33.6%,48.1%,14.5%,29.2%,1.38% (active),0.0565% (active)
O=Cc1c(OCc2cnnn2CC(=O)Nc2ccc(Br)cc2)ccc2ccccc12,82.1%,92.9%,66.3%,93.7%,80.1%,93.9%,74.4%,97.4%,93.7%,95.9%
O=c1c(-c2nc3ccccc3[nH]2)cc2ccccc2n1Cc1cn(Cc2ccc(N3CCOCC3)cc2)nn1,89.7%,49.7%,74.8%,92.7%,35.7%,77.3%,92.4%,110%,99%,71.7%
OC(c1ccccc1)c1nnc(SCc2ccccc2)n1Cc1ccccc1 (stereo not given),102%,89.7%,67.7%,103%,86.9%,97%,90.1%,75.4%,99.9%,42.5%
CCOC(=O)c1ccc(N=Cc2sc(=O)[nH]c2O)cc1,93.4%,95.3%,83.1%,98.4%,90.3%,88.1%,110%,101%,99.9%,117%
C[C@@H](C(=O)NCCCC#Cc1cnc(Nc2ccc(C#N)cc2)nc1NC1CC1)N(C)C(=O)/C=C/CN(C)C,33.5%,35.9%,28.6%,63%,14.3%,60.1%,-5.21% (active),13.8%,7.9% (active),9.79% (active)
CC(=S)NC(=O)C(=O)/C=C1/NC(=O)C(=O)S1,100%,99.1%,79.5%,110%,99.1%,93.8%,103%,107%,112%,107%
Cc1ccc(C2CC(c3ccc(Nc4nc(NCCO)nc(Nc5ccc(Cl)cc5)n4)cc3)=NN2c2cc(Cl)cc(Cl)c2)cc1 (stereo not given),82.7%,96.4%,70.4%,113%,95.3%,73.5%,79.1%,96.8%,93.7%,107%
O=C(Nc1ccc(N2CCNCC2)cc1)c1[nH]ncc1Nc1ncnc2sc3c(c12)CCC3,-86.8% (active),-75.1% (active),-85.6% (active),-95.3% (active),-99.5% (active),-93.1% (active),16.9%,-32.1% (active),-39.3% (active),-8.96% (active)
NCCOc1ncccc1/C=C1\c2ccccc2-c2ccc([N+](=O)[O-])cc21,-19% (active),-62% (active),-99.2% (active),-74.9% (active),-89.4% (active),-39.3% (active),-89% (active),8.64% (active),-3.92% (active),1.14% (active)
O=C(NCc1ccco1)C1CN(c2ccc(Cl)cc2)N(c2ccc(Cl)cc2)C1=O (stereo not given),65.5%,62.9%,42.7%,84.2%,63.5%,41.1%,38.2%,32.3%,28.3%,36.7%
O=Cc1c(OCc2cnnn2CC(=O)Nc2ccc(Cl)cc2)ccc2ccccc12,96.6%,97.3%,73.2%,118%,94.9%,94%,96.7%,110%,90.7%,90.5%
Cc1cccc(NC(=O)c2sc3nc4c(cc3c2N)CCCC4)c1C,45.4%,38.9%,50.6%,65.4%,41.3%,34.8%,4.01% (active),7.79% (active),19.3%,34.7%
C=C1C(=O)O[C@H]2[C@H]1CC/C(COC(=O)/C=C\C(=O)O)=C\CC[C@@]1(C)O[C@@H]21,102%,99.1%,85.2%,106%,98%,100%,93.5%,107%,110%,114%
O=C(Nc1ccc(N2CCNCC2)cc1)c1[nH]ncc1Nc1cc(Oc2ccccc2)ncn1,32.5%,2.47% (active),-13.1% (active),49.5%,-99.1% (active),18.4%,40.6%,-27.5% (active),-16% (active),1.43% (active)
COC(=O)/C(CCC=C(C)C)=C1\[C@@H](OC(C)=O)C[C@@]2(C)[C@H]1CC(=O)N[C@H]1[C@@]3(C)CCNC(=O)[C@@H](C)[C@@H]3CC[C@@]12C,98%,98.9%,81.9%,99.5%,101%,95.5%,109%,104%,99.5%,103%

# From PubChem BioAssay (NCI)
